Reference: PubChem BioAssay AID1117361 (Southern Research Institute, 2015)
Among all 3,600 compounds or so, about 900 (25%) were called active. The list is a sample of the results. Results with a measured potency or affinity are listed apart. Values without a mark were called inactive. How the calls were made is not given here.

biological target: Protein Tat (Human immunodeficiency virus type 1 group M subtype B (isolate HXB2)) (UniProt P04608); assay: HIV-1 Tat–TAR interaction blockers – biochemical, fluorescence polarization, FAM-labeled TAR RNA, counter-screen for Vif-APOBEC3G degradation inhibitor project, dose response (AID 1117361); settings: Tat-TAR RNA binding; series mostly up to 100 µM; inhibition: at the top concentration

Compound	outcome	inhibition
Cc1noc(C)c1COC(=O)c1cccc(S(=O)(=O)N2CCCCCC2)c1	inactive	–
O=C(NCc1cccs1)Nc1cccs1	–	25.9%
c1ccc(CCc2nn3c(C4COc5ccccc5O4)nnc3s2)cc1 (centres undefined)	–	0.33%
CCOc1ccc(N(CC(=O)NC2CCCCC2)S(=O)(=O)c2c(C)noc2C)cc1	–	6.14%
CCOc1ccc(N(CC(=O)NCc2ccc(F)cc2)S(=O)(=O)c2c(C)noc2C)cc1	–	4.09%
C=C(C)Cn1c(C)cc(C)c(S(=O)(=O)c2ccccc2C)c1=O	–	6.82%
C/C(=C\C(=O)c1ccc(Br)cc1)N1CCCCC1	inactive	–
COc1ccc(OCC(O)CNc2ccc(Br)cc2)cc1 (centres undefined)	–	3.41%
COc1ccc(NCc2nc3ccccc3n2CCOc2ccccc2)cc1	–	24.6%
COc1cc(Br)c(CNc2cc(C)ccc2C)cc1OC	–	3.01%
O=c1cc(OCc2ccccc2)cc[nH]1	inactive	–
NCCOc1ccccc1Cc1ccccc1	–	4.09%
O=C(NC(=S)NCCN1CCOCC1)c1ccc(Cl)cc1Cl	–	4.73%
CN(C1=C(NC(=O)c2ccc(Cl)cc2)C(=O)c2ccccc2C1=O)c1ccccc1	–	7.5%
CC(=O)NCCC(=O)NCc1ccc(F)cc1	–	4.73%
Cc1cccc(N2CCN(C(=O)c3ccncc3)CC2)c1C	–	19.8%
CCOc1ccc(S(=O)(=O)N2CC(=O)Nc3ccccc32)cc1C#N	–	4.34%
C=CCc1cc(/C=N\NC(=O)CSc2nnc(CCCc3ccc(OC)c(C)c3)o2)cc(OC)c1O	–	2.05%
Cc1ccc(Nc2cnn(C34CC5CC(CC(CC(=O)O)(C5)C3)C4)c(=O)c2Cl)cc1C	–	2.03%
CCOC(=O)CN1C(=O)C(Sc2n[nH]c(-c3ccccc3)n2)CCc2ccccc21 (centres undefined)	–	8.11%
NCCC(=O)N1c2ccccc2Sc2ccccc21	inactive	–
COc1cccc(CNCCc2c[nH]c3ccccc23)c1OCc1ccccc1	–	23.9%
CCOc1cc(CNc2ccc(O)cc2)cc(Br)c1OCc1ccccc1F	–	3.3%
CCOCC(O)CS(=O)Cc1ccccc1 (centres undefined)	inactive	–
CC(=NNC(=S)SCc1ccccc1)c1ccccn1	inactive	–

Compound	outcome	inhibition
O=C(Nc1cccnc1)c1sc(Nc2ccccc2F)nc1-c1ccccc1	inactive	–
Cc1cc(C)n2nc(C(=O)Nc3cccnc3)nc2n1	–	4.73%
Cc1cc(NC(=O)CSc2nnc(-c3ccoc3C)n2N)no1	–	8.78%
CCOC(=O)N1CCN(S(=O)(=O)c2ccc(F)c(C(=O)Nc3cc(C)cc(C)c3)c2)CC1	–	3.41%
CC(C)OCCCNC(=O)CNC(=O)c1cccs1	inactive	–
COc1ccc(S(=O)(=O)N2CCN(C(=O)c3cc(C)on3)CC2)cc1	inactive	–
Cc1ccc(C(=O)/C=C/c2cc(C#N)n(C)c2C)cc1	inactive	–
CCOC(=O)c1c(NC(=O)CSc2nncs2)sc(C)c1C	–	2.73%
O=C1CCCC2=C1C(O)(C(F)(F)F)C(=O)N2Cc1ccccc1 (centres undefined)	–	2.73%
CCOC(=O)C1(C)NC(c2ccco2)C2C(=O)N(CC)C(=O)C21 (centres undefined)	inactive	–
CCOC(=O)C1=C(C)n2c(s/c(=C/c3cccc([N+](=O)[O-])c3)c2=O)=NC1c1ccc(O)c(OC)c1 (centres undefined)	–	8.11%
CCN(Cc1ccccc1)S(=O)(=O)c1ccc(C(=O)Nc2nnc(C3CC3)o2)cc1	–	3.38%
COCCNC(=O)COc1ccc(Br)cc1Cl	inactive	–
COc1ccc(-c2cc3ccc(OCc4nn[nH]n4)cc3oc2=O)cc1	–	17.7%
NC(=O)c1ccc(N2CCN(c3ncc(C(F)(F)F)cc3Cl)CC2)cc1	–	12.4%
O=C(Cn1cc2c(n1)CCCC2)NCc1cccnc1	–	3.41%
COc1ccc(S(=O)(=O)N2CCC(C(=O)NCCC3=CCCCC3)CC2)cc1C	inactive	–
O=C(/C=C/c1ccco1)c1cccnc1	–	3.67%
Clc1ccc(-c2nnc(SCc3ccon3)o2)c(Cl)c1	–	4.05%
CCOC(=O)c1cccc(NC(=O)CCc2nc(-c3ccc(C)cc3)no2)c1	inactive	–
CCCOc1ccc(-c2nnn(CC(=O)OCC)n2)cc1	inactive	–
O=C1c2ccccc2C(=O)N1CCc1csc(-c2ccc(F)cc2)n1	–	2.03%
O=C(O)Cn1c(O)c(C=Nc2ccccc2)sc1=S	–	18.2%
Cc1cc(C)c(C)c(S(=O)(=O)N2C(=S)NC(=O)C2C(C)C)c1C (centres undefined)	–	0.68%
Cc1cc(Oc2ccc(-c3ccccc3)cc2)n2ncnc2n1	–	0.68%

Compound	outcome	inhibition
CCn1c(SCC(=O)NCc2ccc3c(c2)OCO3)nnc1-c1cccs1	–	0.68%
CCOC(=O)C/C(C)=N\Nc1ccc([N+](=O)[O-])cc1[N+](=O)[O-]	inactive	–
O=C(c1ccc(N2CCN(C3CC(=O)N(c4ccc(F)cc4)C3=O)CC2)cc1)c1cccnc1 (centres undefined)	inactive	–
CN(C)S(=O)(=O)c1ccc(NC(=O)N2CCN(c3cccc(C(F)(F)F)c3)CC2)cc1	–	2.03%
COc1cccc(CNCC(=O)Nc2ccc(N3CCOCC3)cc2)c1	inactive	–
O=S(=O)(c1cccc(C(F)(F)F)c1)N1CCN(c2ccccc2)CC1	–	0.68%
C=CCOc1c(Br)cc(CNn2nnnc2N)cc1OCC	–	8.19%
O=C(O)CN1C(=O)COc2cc(S(=O)(=O)N3CCCC3)ccc21	–	8.78%
O=C(c1cc(Cl)ccc1Cl)N1CCN(c2ccccn2)CC1	–	2.7%
Clc1ccc(-c2cnc(Oc3ccccc3)nc2)cc1	inactive	–
O=C(CNS(=O)(=O)c1ccc(Br)s1)N1CCCC1	–	1.35%
CCCCCC(=O)Nc1nnn(CCC)n1	–	4.77%
Cc1ccc(-n2nc(-c3ccc(N)cc3)cc2N)cc1	–	15%
CCOCC(=O)Nc1ccc(C)c(Cl)c1	–	8.19%
Cc1ccc(S(=O)(=O)Nc2cc(NC(=O)CN3CCOCC3)ccc2Cl)cc1	inactive	–
CCOC(=O)N1CCN(C(=O)c2cnn(-c3ccccc3)c2NC(=O)c2ccccc2F)CC1	inactive	–
Cc1ccc(C=Nc2ccccc2C(N)=O)s1	inactive	–
O=C(Nc1ccc(F)cc1F)NC1CCN(S(=O)(=O)c2ccc(F)cc2)CC1	–	4.12%
Cc1nc(-c2noc(-c3ccccc3Cl)n2)c(C(F)(F)F)o1	inactive	–
O=C(Cn1cncn1)N/N=C/c1ccccc1Cl	–	0.82%
CCOc1cccc(-c2cc(=O)[nH][nH]2)c1	inactive	–
Cc1csc(NC(=O)C(NS(=O)(=O)c2ccc(Br)s2)c2ccccc2)n1 (centres undefined)	–	0.68%
CC(=O)c1c(C)[nH]c(C(=O)OCC(=O)C(C)(C)C)c1C	inactive	–
CCOC(=O)c1c(C)[nH]c(C(=O)OCC(=O)Nc2sc(C(=O)N(C)C)c(C)c2C(=O)OCC)c1C	–	12.4%
